Laboratory results: the supplement of paper PMC10849652
Targets with a hit are over-represented here; the source holds about 7,900 in all. About 0.6% of all pairs of compound and target were hits. Values without a mark were called inactive.

Experiments:
Experiment in all cases: log2 fold change, soluble protein after heating vs DMSO (PISA); higher = thermal stabilisation; K562 cells, 10 uM, 30 min; active = over 0.2 and 3.5 SD of the protein, either way, in both replicates (recomputed)
[1] = compound: NC(=O)Nc1cc(-c2cccc(F)c2)sc1C(=O)N[C@H]1CCCNC1
Procedure, shortened: (§1)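 Thermal stability values are relative to control samples and come from duplicates. They are expressed as log2 fold changes. For measurement, K562 cells (2×10^6 cells/mL) received 10 μM compound for 30 min, and aliquots were heated for 3 min over 48°C-58°C, pooled, and extracted at 4°C in PBS with 0.5% NP-40. Soluble protein, the supernatant after 21,000xg for 90 min, was quantified by TMTpro 16plex LC-MS/MS with equalised channel sums.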

[2] = compound: NC(=O)c1cnc(N[C@@H]2CCCC[C@@H]2N)nc1Nc1cccc(-n2nccn2)c1
Procedure, shortened: as §1

[3] = compound: NC1(c2ccc(-c3nc4ccn5c(=O)[nH]nc5c4cc3-c3ccccc3)cc2)CCC1
Procedure, shortened: as §1

[4] = compound: NCC(=O)Nc1ccc(-n2nc(C(F)(F)F)cc2-c2ccc3c(ccc4ccccc43)c2)cc1
Procedure, shortened: as §1

entinostat = compound: Nc1ccccc1NC(=O)c1ccc(CNC(=O)OCc2cccnc2)cc1 [entinostat]
Procedure, shortened: as §1

vorinostat = compound: O=C(CCCCCCC(=O)Nc1ccccc1)NO [vorinostat]
Procedure, shortened: as §1

citarinostat = compound: O=C(CCCCCCNC(=O)c1cnc(N(c2ccccc2)c2ccccc2Cl)nc1)NO [citarinostat]
Procedure, shortened: as §1

silmitasertib = compound: O=C(O)c1ccc2c(c1)nc(Nc1cccc(Cl)c1)c1ccncc12 [silmitasertib]
Procedure, shortened: as §1

[5] = compound: O=C1NC(=O)C(c2cnc3ccccn23)=C1c1cn2c3c(cc(F)cc13)CN(C(=O)N1CCCCC1)CC2
Procedure, shortened: as §1

[6] = compound: c1cc(OCCN2CCCCC2)cc(-c2n[nH]c3ccc(-c4nnc[nH]4)cc23)c1
Procedure, shortened: as §1

entospletinib = compound: c1cn2cc(-c3ccc4cn[nH]c4c3)nc(Nc3ccc(N4CCOCC4)cc3)c2n1 [entospletinib]
Procedure, shortened: as §1

Chain of UniProt Q10589 (Q10589 whole entry, looked up): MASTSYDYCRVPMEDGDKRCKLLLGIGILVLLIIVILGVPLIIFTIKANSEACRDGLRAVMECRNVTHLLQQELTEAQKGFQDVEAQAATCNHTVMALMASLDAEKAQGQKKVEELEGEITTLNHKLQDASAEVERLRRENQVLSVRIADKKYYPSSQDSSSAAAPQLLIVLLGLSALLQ
Chain of UniProt Q8WUW1 (Q8WUW1 whole entry, looked up): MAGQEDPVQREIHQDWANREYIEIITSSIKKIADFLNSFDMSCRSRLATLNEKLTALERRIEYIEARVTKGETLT
Chain of UniProt Q5JTZ9 (Q5JTZ9 whole entry, looked up): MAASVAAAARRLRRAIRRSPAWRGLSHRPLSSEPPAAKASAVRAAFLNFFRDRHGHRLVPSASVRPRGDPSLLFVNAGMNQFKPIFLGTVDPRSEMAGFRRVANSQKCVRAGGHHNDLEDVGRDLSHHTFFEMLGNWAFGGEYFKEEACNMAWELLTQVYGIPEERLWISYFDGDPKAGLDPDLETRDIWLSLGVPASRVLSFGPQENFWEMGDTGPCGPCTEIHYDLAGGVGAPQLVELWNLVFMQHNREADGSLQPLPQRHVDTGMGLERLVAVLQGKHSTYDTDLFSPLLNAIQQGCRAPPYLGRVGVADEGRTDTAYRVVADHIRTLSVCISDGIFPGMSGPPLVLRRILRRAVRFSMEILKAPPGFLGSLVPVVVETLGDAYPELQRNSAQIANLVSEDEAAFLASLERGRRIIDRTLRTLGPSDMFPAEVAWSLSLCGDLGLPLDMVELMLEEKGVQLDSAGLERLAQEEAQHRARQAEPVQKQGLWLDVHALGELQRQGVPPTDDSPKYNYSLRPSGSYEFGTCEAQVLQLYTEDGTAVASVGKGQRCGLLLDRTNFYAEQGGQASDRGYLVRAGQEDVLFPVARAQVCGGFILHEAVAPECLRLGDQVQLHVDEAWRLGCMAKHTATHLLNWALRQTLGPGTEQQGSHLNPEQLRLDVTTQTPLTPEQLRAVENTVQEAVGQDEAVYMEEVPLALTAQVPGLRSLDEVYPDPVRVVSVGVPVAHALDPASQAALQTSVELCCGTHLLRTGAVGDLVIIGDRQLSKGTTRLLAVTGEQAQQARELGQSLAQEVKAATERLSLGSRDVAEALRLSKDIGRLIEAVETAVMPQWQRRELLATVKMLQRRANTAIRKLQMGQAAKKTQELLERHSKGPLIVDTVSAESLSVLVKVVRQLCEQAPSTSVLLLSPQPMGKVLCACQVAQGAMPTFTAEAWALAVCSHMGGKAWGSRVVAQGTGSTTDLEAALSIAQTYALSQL
Chain of UniProt Q8N6H7 (Q8N6H7 whole entry, looked up): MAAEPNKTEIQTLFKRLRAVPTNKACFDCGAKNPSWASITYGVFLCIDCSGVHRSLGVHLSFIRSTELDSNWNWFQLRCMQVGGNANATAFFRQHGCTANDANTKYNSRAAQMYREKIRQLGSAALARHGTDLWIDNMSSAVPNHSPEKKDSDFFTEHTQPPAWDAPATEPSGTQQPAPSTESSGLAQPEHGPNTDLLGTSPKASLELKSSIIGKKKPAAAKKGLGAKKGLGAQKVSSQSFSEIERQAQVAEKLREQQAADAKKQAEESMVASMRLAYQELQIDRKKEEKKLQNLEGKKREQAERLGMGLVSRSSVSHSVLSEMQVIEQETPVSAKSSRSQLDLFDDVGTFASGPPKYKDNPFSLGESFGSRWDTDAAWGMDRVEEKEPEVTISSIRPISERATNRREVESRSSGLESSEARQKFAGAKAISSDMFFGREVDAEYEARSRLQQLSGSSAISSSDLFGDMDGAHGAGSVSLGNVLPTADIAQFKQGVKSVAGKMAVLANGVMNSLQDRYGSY
Chain of UniProt P21283 (P21283 whole entry, looked up): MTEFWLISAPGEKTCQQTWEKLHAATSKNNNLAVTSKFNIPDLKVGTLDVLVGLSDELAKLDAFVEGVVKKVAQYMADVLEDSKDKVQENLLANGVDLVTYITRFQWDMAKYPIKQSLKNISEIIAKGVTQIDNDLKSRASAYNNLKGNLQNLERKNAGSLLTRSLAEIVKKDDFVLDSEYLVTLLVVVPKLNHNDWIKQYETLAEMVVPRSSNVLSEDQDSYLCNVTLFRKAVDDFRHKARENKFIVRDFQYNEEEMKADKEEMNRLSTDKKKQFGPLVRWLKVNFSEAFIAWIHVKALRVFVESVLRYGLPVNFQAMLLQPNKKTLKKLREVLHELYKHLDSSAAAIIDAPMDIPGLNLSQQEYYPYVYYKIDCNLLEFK
Chain of UniProt Q13685 (Q13685 whole entry, looked up): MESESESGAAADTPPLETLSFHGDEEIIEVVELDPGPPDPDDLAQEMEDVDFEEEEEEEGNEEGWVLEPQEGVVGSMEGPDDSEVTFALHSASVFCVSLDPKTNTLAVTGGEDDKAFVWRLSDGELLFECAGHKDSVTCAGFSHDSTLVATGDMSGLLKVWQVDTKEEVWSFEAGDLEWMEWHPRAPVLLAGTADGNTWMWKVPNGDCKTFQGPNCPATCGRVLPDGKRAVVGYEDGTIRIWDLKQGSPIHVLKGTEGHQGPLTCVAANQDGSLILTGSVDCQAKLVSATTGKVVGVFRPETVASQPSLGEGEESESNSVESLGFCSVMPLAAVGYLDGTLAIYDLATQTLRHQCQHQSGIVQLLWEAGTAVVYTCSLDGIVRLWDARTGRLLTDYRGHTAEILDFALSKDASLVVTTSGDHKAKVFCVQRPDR
Chain of UniProt Q92560 (Q92560 whole entry, looked up): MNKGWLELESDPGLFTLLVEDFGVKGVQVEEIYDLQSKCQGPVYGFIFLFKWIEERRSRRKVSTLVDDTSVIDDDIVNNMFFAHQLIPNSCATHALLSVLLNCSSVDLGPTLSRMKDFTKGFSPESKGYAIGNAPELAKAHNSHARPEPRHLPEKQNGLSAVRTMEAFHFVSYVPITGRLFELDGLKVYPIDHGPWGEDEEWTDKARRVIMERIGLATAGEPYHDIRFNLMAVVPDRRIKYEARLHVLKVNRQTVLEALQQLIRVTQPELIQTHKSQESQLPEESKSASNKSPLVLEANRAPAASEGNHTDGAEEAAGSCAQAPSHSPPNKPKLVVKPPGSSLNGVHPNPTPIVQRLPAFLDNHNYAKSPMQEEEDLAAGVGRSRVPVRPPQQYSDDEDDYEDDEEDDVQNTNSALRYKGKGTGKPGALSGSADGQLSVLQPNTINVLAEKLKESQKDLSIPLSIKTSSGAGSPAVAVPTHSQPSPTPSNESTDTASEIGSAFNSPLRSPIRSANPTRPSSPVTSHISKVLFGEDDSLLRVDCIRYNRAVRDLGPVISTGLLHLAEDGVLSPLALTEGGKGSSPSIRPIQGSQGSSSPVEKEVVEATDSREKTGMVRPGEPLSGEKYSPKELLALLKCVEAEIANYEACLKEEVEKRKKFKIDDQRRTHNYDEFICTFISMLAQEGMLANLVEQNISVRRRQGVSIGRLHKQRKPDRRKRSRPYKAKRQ
Chain of UniProt Q8TDN6 (Q8TDN6 whole entry, looked up): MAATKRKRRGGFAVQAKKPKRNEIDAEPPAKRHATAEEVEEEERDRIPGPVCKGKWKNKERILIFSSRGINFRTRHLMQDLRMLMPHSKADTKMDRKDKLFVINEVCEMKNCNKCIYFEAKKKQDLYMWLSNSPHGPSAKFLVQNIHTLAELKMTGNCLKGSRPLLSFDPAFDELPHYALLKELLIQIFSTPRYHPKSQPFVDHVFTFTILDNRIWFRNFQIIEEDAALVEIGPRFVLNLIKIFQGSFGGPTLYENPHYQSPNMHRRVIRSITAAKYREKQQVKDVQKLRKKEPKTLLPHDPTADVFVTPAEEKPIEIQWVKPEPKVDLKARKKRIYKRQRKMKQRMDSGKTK
Chain of UniProt Q14457 (Q14457 whole entry, looked up): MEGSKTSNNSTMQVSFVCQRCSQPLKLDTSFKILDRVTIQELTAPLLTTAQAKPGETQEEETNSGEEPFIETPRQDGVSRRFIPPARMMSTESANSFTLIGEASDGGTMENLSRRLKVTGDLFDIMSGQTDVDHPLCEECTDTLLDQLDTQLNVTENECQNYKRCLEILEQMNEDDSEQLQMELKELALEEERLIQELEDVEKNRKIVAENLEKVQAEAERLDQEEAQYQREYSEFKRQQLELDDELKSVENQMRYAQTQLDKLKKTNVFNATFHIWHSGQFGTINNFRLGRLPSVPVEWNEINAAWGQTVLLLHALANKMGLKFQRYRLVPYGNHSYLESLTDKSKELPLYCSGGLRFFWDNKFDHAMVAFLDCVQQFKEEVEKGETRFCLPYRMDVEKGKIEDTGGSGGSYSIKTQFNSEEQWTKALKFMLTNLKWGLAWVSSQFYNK
Chain of UniProt P10398 (P10398 whole entry, looked up): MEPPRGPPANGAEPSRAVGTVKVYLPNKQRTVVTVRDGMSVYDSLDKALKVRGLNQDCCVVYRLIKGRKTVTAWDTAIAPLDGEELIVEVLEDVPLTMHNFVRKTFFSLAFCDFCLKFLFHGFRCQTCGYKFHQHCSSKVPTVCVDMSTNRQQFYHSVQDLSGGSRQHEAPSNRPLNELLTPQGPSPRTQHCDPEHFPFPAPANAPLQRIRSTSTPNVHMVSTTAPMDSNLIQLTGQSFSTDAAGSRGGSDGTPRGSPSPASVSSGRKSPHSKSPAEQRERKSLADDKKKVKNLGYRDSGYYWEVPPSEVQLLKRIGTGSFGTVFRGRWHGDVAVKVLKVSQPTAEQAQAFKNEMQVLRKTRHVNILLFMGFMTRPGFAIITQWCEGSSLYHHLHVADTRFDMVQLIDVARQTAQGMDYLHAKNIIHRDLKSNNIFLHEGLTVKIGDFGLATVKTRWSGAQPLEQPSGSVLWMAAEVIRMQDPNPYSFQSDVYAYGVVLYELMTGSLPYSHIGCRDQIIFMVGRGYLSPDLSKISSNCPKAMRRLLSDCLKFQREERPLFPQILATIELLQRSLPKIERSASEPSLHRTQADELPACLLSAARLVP
Chain of UniProt Q66PJ3 (Q66PJ3 whole entry, looked up): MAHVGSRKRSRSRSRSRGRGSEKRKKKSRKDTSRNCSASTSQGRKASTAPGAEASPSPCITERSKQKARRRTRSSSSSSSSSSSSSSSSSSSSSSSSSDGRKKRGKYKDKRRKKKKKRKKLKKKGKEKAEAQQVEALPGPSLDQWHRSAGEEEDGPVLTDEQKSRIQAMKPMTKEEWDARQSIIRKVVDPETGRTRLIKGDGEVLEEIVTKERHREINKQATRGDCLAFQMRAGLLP

Target	log2 fold change [1]	log2 fold change [2]	log2 fold change [3]	log2 fold change [4]	log2 fold change (entinostat)	log2 fold change (vorinostat)	log2 fold change (citarinostat)	log2 fold change (silmitasertib)	log2 fold change [5]	log2 fold change [6]	log2 fold change (entospletinib)
AAR2 (UniProt Q9Y312)	-0.016	-0.015	0.066	-0.034	0.026	0.19	-0.009	0.035	0.04	-0.067	-0.017
AKAP8 (UniProt O43823)	-0.043	-0.037	0.023	-0.012	-0.024	0.01	0.002	-0.13	-0.1	-0.043	-0.018
ACP1 (UniProt P24666)	-0.079	-0.24	-0.002	-0.199	0.093	0.01	0.012	0.088	-0.074	-0.014	0.102
ATP6V1C1 (UniProt P21283)	-0.015	-0.135	-0.173	-0.09	0.062	0.039	0.008	0.03	0.025	-0.103	-0.02
ABCB6 (UniProt Q9NP58)	0.005	-0.111	-0.456 (active)	-0.015	-0.011	0.044	0.063	0.018	-0.047	-0.021	0.026
ACBD6 (UniProt Q9BR61)	-0.089	-0.077	-0.006	0.001	-0.048	0.086	0.084	0.134	0.022	0.271	0.035
B4GALT1 (UniProt P15291)	0.053	0.114	-0.279	0.199	-0.01	-0.01	0	0	-0.039	-0.027	0.039
BRD4 (UniProt O60885)	-0.031	-0.096	-0.112	-0.119	-0.097	-0.463 (active)	-0.123	0.024	-0.129	0.028	0.065
ASH2L (UniProt Q9UBL3)	-0.025	-0.075	0.002	-0.074	0.025	0.013	0.044	0.08	-0.064	-0.05	-0.02
AAMP (UniProt Q13685)	-0.006	-0.05	-0.005	-0.018	-0.055	0.015	-0.026	0.061	0.059	-0.013	0.063
ACTR1B (UniProt P42025)	0.075	0.027	-0.003	0.004	-0.034	0.459 (active)	0.078	0.023	0.06	-0.004	0.01
AKT2 (UniProt P31751)	-0.008	-0.266 (active)	1.18 (active)	-0.051	0.085	0.022	0.077	-0.026	-0.017	-0.013	0.005
AGRN (UniProt O00468)	0.016	0.053	0.033	0.02	0.035	-0.126	0.01	-0.073	0.087	-0.238	0.018
BRK1 isoform 2 (UniProt Q8WUW1)	-0.071	0.033	-0.019	0.065	0.079	-0.06	0.031	-0.063	-0.16	-0.078	0.047
ARFGAP2 (UniProt Q8N6H7)	-0.007	-0.097	-0.08	-0.014	0.037	-0.017	0.015	0.017	-0.016	-0.035	0.007
BST2 (UniProt Q10589)	0.031	0.02	0.003	0.132	0.03	-0.026	-0.058	0.009	0.112	-0.092	-0.009
ARL6IP4 (UniProt Q66PJ3)	-0.035	0.221	0.025	0.013	-0.04	-0.011	0.04	-0.017	-0.007	-0.017	0.034
ARAF (UniProt P10398)	-0.059	0.196	-0.119	0.011	0.062	0.055	0.098	0.048	0.017	-0.096	-0.003
AARS2 (UniProt Q5JTZ9)	-0.029	-0.018	-0.212	-0.086	0.045	0.015	0.037	-0.051	-0.026	0.06	-0.082
BECN1 (UniProt Q14457)	0.045	0.083	-0.006	-0.016	-0.024	-0.073	-0.046	0.026	-0.071	0.021	0.011
BAP1 (UniProt Q92560)	-0.073	0.085	0.073	0.012	-0.054	0.13	0.058	0.04	0.076	-0.142	-0.062
BRIX1 (UniProt Q8TDN6)	0.056	-0.025	0.171	0.132	-0.008	0.059	-0.05	0.191	0.401	-0.437	0.029
ATF7 isoform 6 (UniProt P17544)	-0.113	0.138	-0.123	0.268	-0.045			0.067	-0.044		
ALDH6A1 (UniProt Q02252)	-0.02	0.034	-0.045	-0.116	-0.052	0.021	0.062	0.048	-0.072	-0.043	-0.028
BZW1 isoform 3 (UniProt Q7L1Q6)	0.071	-0.054	-0.246	-0.093	0.165	0.209	0.075	0.02	0.019	-0.081	0.03
BRD3 (UniProt Q15059)	0.008	-0.026	0.017	0.119	-0.123	-0.663 (active)	-0.567 (active)	0.061		-0.002	0.033
ATAD3A isoform 2 (UniProt Q9NVI7)	0.011	-0.088	-0.128	-0.088	0.053	0.123	0.076	0.051	0.12	-0.127	0.024
BUB1B isoform 3 (UniProt O60566)	0	-0.135	-0.113	-0.039	0.068	0.124	0.02	0.111	0.026	0	-0.016
